# KCNH2 3.1 block: blocks the human KCNH2 3.1 channel isoform. U2OS KCNH2 3.1, thallium flux FluxOr; active compounds read low. activity change, % (tested at about 1.8 µM). 340,000 compounds, 0.95% hits;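 active = maximum activity change below -70%; inconclusive = maximum activity change from -70% to -50%; inactive = maximum activity change above -50%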;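 also: thallium influx rate constant from kinetic fluorescence after stimulation buffer; % is scaled to controls: 0 for no effect and ±100 for the full control effect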
#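 Thallium flux read-out: FluxOr dye with Red40 quencher in HBSS/HEPES, 45 min at RT. Rate constants from kinetic reads were normalized to positive and negative DMSO controls. Cells: U2OS virally expressing the 3.1 isoform.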
# SW480 rereplic: inducers of DNA re-replication in SW480 colon cancer cells. 340,000 compounds, 1.8% hits. Potency, µM (highest dose often 46.1 µM), inactives show at the top dose re-replication activation, actives largely listed as activators. SW480 DNA re-replication, Hoechst DNA content imaging, 48 h. AID 624297; also: potency is read from the fitted curve at half-maximal effect; % of control where 0% means no effect; nearly all actives have a fitted effect of over 55% in size
#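 250 cells/well; 23 nL cpd via pin tool; 48 hr, 37 C, 5% CO2; Hoechst 40 min; imager read of total nuclear intensity, ex 405/em 500-530 nm.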
# MCF10A rereplic: induces DNA re-replication in MCF 10a normal breast cells. MCF 10A DNA re-replication, Hoechst nuclear intensity, 48 h. Potency, µM (titrated, usually from 46.1 µM), for the others: top-dose activity, positive = re-replication, actives largely listed as activators. 350,000 compounds, 2.9% hits. AID 624296; also: potency is read from the fitted curve at half-maximal effect; % of control where 0% means no effect; nearly all actives have a fitted effect of over 50% in size
# KB-3-1 cytotox: KB-3-1 parental cell cytotoxicity | KB-3-1 viability, CellTiter-Glo ATP luminescence, 72 h | Potency, µM (highest dose often 46.1 µM), hits mostly cytotoxic | 400,000 compounds, 1.4% hits | AID 1347075; also: potency is read from the fitted curve at half-maximal effect; % is scaled to controls: 0 for no effect and ±100 for the full control effect; nearly all actives have a fitted effect of over 60% in size
#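 Cells are dispensed, compounds pinned in, plates held at 37 °C for 72 h, then CellTiter-Glo is added and luminescence read after 10 minutes. Cell line: parental KB-3-1 in phenol-red-free DMEM, 10% FBS.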
# hERG WT inh: KCNH2 (human, wildtype) channel inhibition; U2OS, BacMam KCNH2, thallium flux FluxOr; active compounds read low; activity change, % at 1.84 µM; 340,000 compounds, 0.37% hits;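 active = maximum activity change below -70%; inconclusive = maximum activity change between -70% and -50%; inactive = maximum activity change above -50%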; also: % is scaled to controls: 0 for no effect and ±100 for the full control effect
# Target sequence (Q12809 whole entry, looked up): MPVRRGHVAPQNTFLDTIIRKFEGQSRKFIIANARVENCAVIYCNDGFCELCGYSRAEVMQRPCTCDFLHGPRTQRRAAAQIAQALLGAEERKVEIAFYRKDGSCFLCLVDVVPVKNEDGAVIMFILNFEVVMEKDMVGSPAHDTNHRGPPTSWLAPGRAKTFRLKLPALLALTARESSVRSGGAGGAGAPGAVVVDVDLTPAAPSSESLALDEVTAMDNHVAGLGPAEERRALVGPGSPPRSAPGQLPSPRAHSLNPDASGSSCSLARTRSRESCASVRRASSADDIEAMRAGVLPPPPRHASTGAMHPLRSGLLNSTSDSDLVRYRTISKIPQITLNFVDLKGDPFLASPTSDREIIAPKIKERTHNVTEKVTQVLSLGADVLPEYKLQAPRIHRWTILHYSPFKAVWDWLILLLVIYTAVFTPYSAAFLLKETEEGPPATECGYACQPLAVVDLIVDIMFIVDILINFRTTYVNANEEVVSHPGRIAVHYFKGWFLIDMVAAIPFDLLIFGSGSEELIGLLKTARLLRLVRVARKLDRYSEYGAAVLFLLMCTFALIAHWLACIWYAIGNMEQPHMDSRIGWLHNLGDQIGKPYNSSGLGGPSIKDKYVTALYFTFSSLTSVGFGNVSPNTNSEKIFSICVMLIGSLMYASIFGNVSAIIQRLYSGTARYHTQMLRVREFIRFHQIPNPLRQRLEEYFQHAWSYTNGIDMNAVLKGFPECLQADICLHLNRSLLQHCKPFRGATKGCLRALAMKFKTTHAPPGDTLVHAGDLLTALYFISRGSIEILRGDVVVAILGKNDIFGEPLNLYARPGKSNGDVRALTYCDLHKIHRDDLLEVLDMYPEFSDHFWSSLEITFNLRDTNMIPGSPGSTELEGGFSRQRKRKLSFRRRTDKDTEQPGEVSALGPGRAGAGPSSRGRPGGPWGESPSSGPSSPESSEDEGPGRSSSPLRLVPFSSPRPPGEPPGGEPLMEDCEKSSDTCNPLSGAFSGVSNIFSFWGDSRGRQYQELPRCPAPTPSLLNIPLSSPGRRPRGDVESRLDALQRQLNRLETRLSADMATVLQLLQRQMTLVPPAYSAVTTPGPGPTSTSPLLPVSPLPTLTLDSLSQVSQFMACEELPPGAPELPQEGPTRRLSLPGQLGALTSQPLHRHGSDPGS
#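 U2OS cells transduced with wild-type KCNH2 virus are loaded with FluxOr dye for 45 min, and thallium flux is measured in kinetic reads before and after stimulation buffer. Rate constants are normalized to DMSO controls.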
# KB-V1 MDR tox: KB-V1 MDR subline cytotoxicity | Potency, µM (doses to about 46.1 µM), usual class: cytotoxic | KB-V1 MDR cells viability, CellTiter-Glo, 72 h | 400,000 compounds, 3.4% hits | AID 1347076; also: potency is read from the fitted curve at half-maximal effect; % is scaled to controls: 0 for no effect and ±100 for the full control effect; nearly all actives have a fitted effect of over 60% in size
#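 KB-V1, DMEM (no phenol red) + 10% FBS; cpd pin-transferred, titration series; 72 h, 37 degrees C; CellTiter-Glo, luminescence. Data normalized, curve-fit.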
# Starred values were filed as active, the others as inactive; i = inactive; ? = inconclusive; / = no result given; [ ] = another dose, or the depositor's remark. Compounds with a hit are over-represented: about 7.6% of the library has one in this group of screens. Unless noted, calls follow the shape of the dose curve; as a rule, active = well fitted curve in the direction sought with a large enough effect; inconclusive = small, poorly fitted or top-dose-only effect, or another doubt; inactive = no such curve, though single readings can be large; an effect the other way counts as inactive or inconclusive.
SMILES,KCNH2 3.1 block,SW480 rereplic,MCF10A rereplic,KB-3-1 cytotox,hERG WT inh,KB-V1 MDR tox
CCS(=O)(=O)NCCc1cc2cc(C)c(C)cc2[nH]c1=O,-7,0%,-1%,i,19,i
CCCCCC(=O)Nc1nc2ccccc2[nH]1,-14,?,21%,23µM*,-27,?
C[C@H]1CN([C@@H](C)CO)S(=O)(=O)c2ccc(-c3ccncc3)cc2O[C@H]1CN(C)C(=O)c1cccc(F)c1,4,/,/,i,-14,i
O=C(/C=C/c1ccc([N+](=O)[O-])cc1)c1ccccc(=O)c1O,/,5.8µM*,2.9µM*,?,4,1µM*
O=C(COc1ccccc1[N+](=O)[O-])Nc1ccc(N2CCN(C(=O)c3cccs3)CC2)cc1,7,1%,22%,i,6,9.2µM*
CC(C)N1CCN(Cc2ccc(OCc3ccccc3)cc2)CC1CCO (centres undefined),-18,?,9%,i,0,?
Cc1cccc(NC(=O)c2ccccc2SCc2ccc(F)cc2)n1,14,7%,6%,i,1,21µM*
Cc1cc(C)c(O)c(-c2n[nH]c3c2C(c2cccc(O)c2)N(Cc2ccco2)C3=O)c1 (centres undefined),0,24%,?,i,-91*,i
COc1ccc(-c2onc(C)c2-c2ccc(C(=O)OC(C)C)o2)c(O)c1,8,16%,?,?,-20,21µM*
O=C1CN(C(=O)c2ccc(S(=O)(=O)N3CCCCC3)cc2)C(c2ccc(F)cc2)c2cc(Cl)ccc2N1 (centres undefined),/,/,/,?,/,i
COc1ccc(-c2c[n+](CC(=O)OC3CC(C)CCC3C(C)C)c3n2CCC3)cc1 (centres undefined),-17,-32%,0.82µM*,i,-38,i
CC1=C(C(=O)OCc2ccccc2)C(c2ccc(N(C)C)cc2)NC(=O)N1 (centres undefined),-9,?,?,i,-6,?
COC(=O)CSc1nnc(Cc2ccccc2)n1-c1ccc(C)cc1,-98*,-7%,1%,i,-3,i
COc1ccc(NC(=O)Nc2nnc(C(C)C)s2)cc1,16,-9%,-2%,?,7,16µM*
CCOc1cccc(CN2CCC(n3nccc3NC(=O)C3CCCC3)CC2)c1,-17,1%,3%,i,18,16µM*
Cc1[nH]n(-c2ccccc2)c(=O)c1/C=N/O,-9,?,?,i,0,i
CNC(=O)c1cc(Oc2ccc(NC(=O)Nc3ccc(Cl)c(C(F)(F)F)c3)cc2)ccn1,-2,?,16µM*,?,-3,?
COCCNC(=O)C1(C)CCCN(Cc2ccc(Cl)c(Cl)c2)C1 (centres undefined),/,/,/,i,/,i
Nc1c(Cl)ncnc1N/N=C/c1ccc2ccccc2n1,-23,0.26µM*,21µM*,21µM*,2,i
C=CCn1c(SCC(=O)Nc2cc(C)nn2-c2ccccc2)nnc1C1CCCCC1,-8,-2%,0%,i,-6,5.8µM*
COCCNC(=O)[C@H](CSCc1ccccc1)N1Cc2ccccc2C1=O,-3,-7%,-2%,i,1,9.2µM*
COc1cccc(N2C(N)=NC(N)=NC2(C)C)c1,4,-1%,?,?,-3,i
CCc1ccc(/C=N/NC(=O)c2cc(C3CC3)nc3ccc(Br)cc23)s1,-13,18µM*,1.6µM*,4.6µM*,6,4.1µM*
Cc1ccc(-n2ncc(C(=O)NCCN3CCc4ccccc4C3)c2C2CCN(C(=O)OC(C)(C)C)CC2)cc1C,/,/,/,i,/,i
CCOC(=O)N1CCN(C(=O)C[C@@H]2C[C@@]3(C(=O)OCC)CCC=C3N(Cc3ccc(Cl)cc3Cl)C2=O)CC1,/,/,/,i,/,10µM*
SMILES,KCNH2 3.1 block,SW480 rereplic,MCF10A rereplic,KB-3-1 cytotox,hERG WT inh,KB-V1 MDR tox
COc1ccccc1NC(=O)CC(c1ccc(OC(C)C)cc1)c1ccccc1OC (centres undefined),-3,?,?,i,34,4.6µM*
O=S1(=O)CCO[C@H]2CCCC[C@@H]2N1Cc1cccc(F)c1,/,/,/,i,/,?
CCc1cc(=O)oc2c(CNCc3ccccc3F)c(O)c(Cl)cc12,9,-27%,?,i,-4,i
FC(F)(F)c1cnc(/C=C/Nc2ccccc2Cl)c(Cl)c1,8,-1%,-184%[0.0737 µM],i,7,i
COc1ccc(CN(C)C(=O)c2cc(S(=O)(=O)NCc3ccccc3)ccc2C)c(OC)c1,8,-22%,7%,i,-1,i
Cn1cccc1-c1nc2ccccc2n1Cc1ccccc1,4,6%,11µM*,i,0,?
O=C(Nc1ccc(CN2CCOCC2)cc1)c1ccco1,-3,4%,-12%,i,-9,i
COC(=O)c1c(NC(NC(=O)C(C)C)C(Cl)(Cl)Cl)sc2c1CCCC2 (centres undefined),5,0%,8%,i,0,i
COc1cc(-c2nnc(SCC(=O)Nc3ccc(F)c(Cl)c3)o2)cc(OC)c1OC,/,/,/,i,/,?
NS(=O)(=O)c1ccc(N/N=C/c2cn(-c3ccccc3)nc2-c2ccccc2)c([N+](=O)[O-])c1,1,-33%,23%,?,8,?
COC(=O)CNC(c1ccccc1)c1cc(Br)ccc1NS(=O)(=O)c1ccccc1 (centres undefined),5,-1%,-7%,i,1,i
Cc1cccc(-c2oc3ccc(-c4ccc5c(c4)OCO5)cc3c2/C=C/c2ccc(N)cc2)c1,17,16µM*,?,i,-13,?
Cc1nc2ccc(Br)cc2c(=O)n1Cc1cccs1,-2,-1%,1%,i,0,i
Cc1cccc(-c2nnc(-c3ccc4ccccc4c3)o2)c1,5,-4%,?,i,-3,i
O=C(O)Cc1ccc(C(=O)c2ccc(Cl)cc2Cl)s1,/,-2%,1%,i,-17,i
O=C(COc1ccc(Cl)cc1Cl)NCc1ccncc1,34,-10%,0%,i,6,18µM*
CCOC(=O)Cc1cnc(NC(=O)CSc2nc(C(C)C)cc(=O)[nH]2)s1,12,-58%,2%,i,3,i
CCc1c(N)nc(N)nc1Nc1ccccc1Cl,0,24%,5%,i,0,?
CCOC(=O)c1c(C)[nH]c(C)c1S(=O)(=O)N(C)CC(=O)NCc1ccc(F)cc1,3,?,4%,i,-8,i
Cc1ccc(C(=O)N2CCN(c3ccc(NC(=S)NC(=O)c4cccs4)cc3)CC2)cc1,-1,10µM*,?,?,-33,i
CCOc1ccc(CNS(=O)(=O)c2ccc(-c3coc(C)n3)cc2)cc1OC,/,/,/,?,/,23µM*
